# Results filed as inconclusive are left out. Active and inactive are the calls of the source. Calls come from the whole dose curve; as a rule, active = well fitted cell-killing curve with a large enough effect; inconclusive = small, poorly fitted or top-dose-only effect, or effect the other way; inactive = no such curve, though single readings can be large or run the other way.
# Experiment: Cell Viability - LYMP2-005 (AID 967);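 note: cells exposed to compound for 24 h at 37 °C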
# Conditions: LYMP2-005 lymphoblastoid cell viability; series mostly up to 92.2 µM
# Description: NIH Chemical Genomics Center [NCGC]
# NIH Molecular Libraries Screening Centers Network [MLSCN]
# National Institutes of Environmental Health Sciences [NIEHS]
# National Toxicology Program [NTP]
# We have developed a 1536-well cell-based assay for quantitative high throughput screening (qHTS) against a number of cell lines to determine in vitro cytotoxicity of small molecules. This particular assay uses a human lymphoblastoid cell line (LYMP2-005) purchased from Coriell Institute for Medical Research.
# NCGC Assay Protocol Summary:
# The CellTiter-Glo luminescent cell viability assay (Promega) is a homogeneous method to measure the number of viable cells in culture. The end point readout of this assay is based on quantitation of intracellular ATP, an indicator of metabolic activity, using the luciferase reaction. Luciferase catalyzes the oxidation of beetle Luciferin to oxyluciferin and light in the presence of ATP. The luminescent signal is proportional to amount of ATP present.
# Using the CellTiter-Glo luminescent cell viability assay, the amount of cellular ATP was measured in the lymphoblastoid cell line with complete culture medium following compound treatment for 24 hours. The assay was performed in opaque white Kalypsys 1536-well plates. In the screen, tetraoctylammonium bromide was used as positive control. Library compounds were measured for their ability to cause acute toxicity in the cell line, as reflected by a decrease in intracellular ATP levels, in a concentration-dependent manner. […] AC50 values were determined from concentration-response data modeled with the standard Hill equation.
# qHTS protocol for CellTiter Glo lymphoblastoid cellular assay
# [Step] [Parameter] [Value] [Description]
# 1. Reagent; 5 uL; 2500 lymphoblastoid cells/well
# 2. Time; 5 hr; 37 C incubation
# 4. Controls; 23 nL; Tetraoctylammonium bromide 6.4pM to 92 uM
# 5. Time; 24 hr; 37 C incubation
# 6. Reagent; 5 uL; CellTiter Glo reagent
# 7. Time; 30 min; Room Temperature
# 8. Detection; Luminescence; Viewlux plate reader
# Keywords: cell viability, cytotoxicity, lymphoblastoid cell line, luminescence, NTPHTS, NTPHTS_NCGC, NIEHS, DSSTox, MLSMR, MLSCN, NIH Roadmap, qHTS, NCGC
row,Compound,outcome
1,O=C(O)c1ccc(CO)o1,inactive
2,Nc1ccccc1[N+](=O)[O-],inactive
3,CCC(=O)/C=C/C1C(C)=CCCC1(C)C (stereo not given),inactive
4,O=C(O)c1ccc(C(=O)O)cc1,inactive
5,CCC(C)=O,inactive
6,CCC(C)O (stereo not given),inactive
7,CC(=O)OC(C)=O,inactive
8,O=C1OC(=O)c2cc([N+](=O)[O-])ccc21,inactive
9,CC(=O)c1cc(C)oc1C,inactive
10,O=P(O)(OCc1ccccc1)OCc1ccccc1,inactive
11,CCCCC(=O)N(C)C,inactive
12,COCCOC(=O)c1ccccc1C(=O)OCCOC,inactive
13,Cc1c(N)cccc1N,inactive
14,CCCCC(CC)CNCC(CC)CCCC (stereo not given),inactive
15,O=C1OC(=O)c2c(Cl)c(Cl)c(Cl)c(Cl)c21,inactive
16,CCN(Cc1ccccc1)c1ccccc1,inactive
17,O=[N+]([O-])c1ccccc1CCO,inactive
18,CC(=O)CC(C)C,inactive
19,NC(=O)c1ccccc1[N+](=O)[O-],inactive
20,CCCCC=O,inactive

row,Compound,outcome
1,Cc1ccccc1C=O,inactive
2,O=C1C=CCCC1,inactive
3,CC(C)C(C)C,inactive
4,C=Cc1ccccn1,inactive
5,CCCCCCCCCCCCC1CO1 (stereo not given),inactive
6,C=CC(=O)OCCCC,inactive
7,N#Cc1ccccc1,inactive
8,Oc1cccc(Nc2ccccc2)c1,inactive
9,O=C(Cl)c1cccc([N+](=O)[O-])c1,inactive
10,CC/C(C)=N/O,inactive
11,Cc1ccc(C)c(O)c1,inactive
12,CC(C)=C1CCC(C)CC1=O (stereo not given),inactive
13,O=[N+]([O-])c1ccc(CCO)cc1,inactive
14,O=Cc1cccc(Br)c1,inactive
15,CCCCOCCOCCSC#N,inactive
16,c1ccc2c(c1)Oc1ccccc1S2,inactive
17,CCCOCC(C)O (stereo not given),inactive
18,CC(=O)OCCC(C)C,inactive
19,N#CCc1ccccc1[N+](=O)[O-],inactive
20,NCCCCCCN,inactive

# From PubChem BioAssay (NCATS)
